KCNQ2 inh: rat KCNQ2 potassium channel inhibitors, primary screen, cell-based, CHO-K1, FluxOR thallium flux, B-score; 20 min; hits give low values; B-score at 10 µM; actives 1.1% (n = 310,000); AID 2156, 2009; Potassium voltage-gated channel subfamily KQT member 2 (Rattus norvegicus), O88943;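 active = fluorescence ratio B-score at most minus 3 library SDs, with starting brightness B-score within 2 library SDs, cut at about -5.5 in these data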
KCNQ2 pot: potentiators of rat KCNQ2 potassium channel; AID 2239, 2010; actives 0.54% (n = 310,000); Potassium voltage-gated channel subfamily KQT member 2 (Rattus norvegicus), O88943; CHO-K1 KCNQ2, FluxOR thallium flux fluorescence; hits give high values; B-score at 10 µM;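 active = fluorescence ratio B-score at least 3 SD of library B-scores, with initial fluorescence B-score within 3 of them, cut at about 5.3 in these data; same plate scores as AID 2156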;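 also: B-score of peak minus minimum over baseline fluorescence ratio after K+ and Tl+ stimulus; positive B-score means potentiation of KCNQ2 with more thallium influx and brighter signal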
KCNQ2 inh conf: rat KCNQ2 potassium channel inhibitors, confirmation, cell-based, thallium flux; shares compounds with KCNQ2 inh; KCNQ2-expressing cells, inhibition; hits give low values; activity change, negative = inhibition, % at 10 µM; actives 57% (n = 1,000)
KCNQ1 spec: human KCNQ1 channel inhibition, counter-screen for KCNQ2 inhibitor project, cell-based, FluxOR thallium flux; shares compounds with KCNQ2 inh; activity change, negative = inhibition, % at 10 µM; KCNQ1-expressing cells, FluxOR thallium flux fluorescence; hits give low values; actives 15% (n = 1,000);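 active = activity change at least 3 SD of negative controls below their mean in both duplicate wells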;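 also: CHO cells stably transfected with KCNQ1 and depolarized by potassium stimulus; peak minus minimum fluorescence over baseline after thallium addition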
Target sequence (P51787 whole entry, looked up): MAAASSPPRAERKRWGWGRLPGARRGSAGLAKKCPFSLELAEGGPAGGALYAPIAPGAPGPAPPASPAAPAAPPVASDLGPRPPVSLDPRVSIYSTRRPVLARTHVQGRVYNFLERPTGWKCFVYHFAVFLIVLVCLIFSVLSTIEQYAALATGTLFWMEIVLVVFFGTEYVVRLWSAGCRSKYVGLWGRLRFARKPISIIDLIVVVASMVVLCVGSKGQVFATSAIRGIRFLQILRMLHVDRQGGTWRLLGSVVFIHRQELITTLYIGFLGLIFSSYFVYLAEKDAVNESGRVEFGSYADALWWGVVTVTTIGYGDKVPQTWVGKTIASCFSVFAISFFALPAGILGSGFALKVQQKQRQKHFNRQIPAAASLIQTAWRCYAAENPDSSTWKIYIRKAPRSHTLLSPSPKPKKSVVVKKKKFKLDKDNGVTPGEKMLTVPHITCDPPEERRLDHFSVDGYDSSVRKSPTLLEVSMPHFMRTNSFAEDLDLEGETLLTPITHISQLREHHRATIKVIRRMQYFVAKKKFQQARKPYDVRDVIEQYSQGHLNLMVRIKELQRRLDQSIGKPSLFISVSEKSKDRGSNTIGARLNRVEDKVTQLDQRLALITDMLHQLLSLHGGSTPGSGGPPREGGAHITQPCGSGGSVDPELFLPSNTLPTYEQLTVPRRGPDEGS
CHO parental ctr: thallium flux change in parental CHO cells, counter-screen for KCNQ2 inhibitor project; hits give low values; shares compounds with KCNQ2 inh; activity change, % at 10 µM; AID 493029, 2011; actives 14% (n = 1,000)
KCNQ2 patch conf: rat KCNQ2 channel inhibitors, confirmation, cell-based, automated patch clamp, single concentration | actives 49% (n = 550) | shares compounds with KCNQ2 inh | AID 588531, 2011 | KCNQ2-expressing cells, automated patch clamp current | calls only at 10 µM
Each line names hits and unclear results; the compound was inactive in the other large screens (follow-up assays come after a bar, where shown). Compounds with a hit are over-represented: about 1.6% of the library has one in this group of screens. Unless noted, no rule for the calls is given here.

O=C(NCCn1cc(SCc2ccccc2)c2ccccc21)c1ccccc1F	KCNQ2 inh -8.2 | KCNQ2 inh conf inactive | KCNQ1 spec inactive | CHO parental ctr inactive
O=C(COC(=O)c1ccccc1)Nc1cc(Cl)ccc1Oc1ccccc1	none (no result: KCNQ2 pot)
CCOc1ccc(NC(=O)CNC(=O)c2ccco2)cc1	none (no result: KCNQ2 pot)
COc1ccc(NC(=O)COC(=O)/C=C/c2ccccc2[N+](=O)[O-])cc1OC	none
CCN1C(=O)/C(=C/N2CC(C)CC(C)C2)SC1=S (configuration not stated)	none (no result: KCNQ2 pot)
CC(NC(=O)Cc1ccccc1)c1ccc(F)cc1 (configuration not stated)	none
O=C(CN1C(=O)NC2(CCCCCCC2)C1=O)NC1CCCc2ccccc21 (configuration not stated)	KCNQ2 inh -7.5 | KCNQ2 inh conf -19% | KCNQ1 spec inactive | CHO parental ctr inactive | KCNQ2 patch conf active
Cc1ccccc1OCC(O)CN(Cc1ccccc1O)C1CCCCC1 (configuration not stated)	KCNQ2 inh -7.41 | KCNQ2 inh conf -28.5% | KCNQ1 spec inactive | CHO parental ctr inactive | KCNQ2 patch conf active
COc1ccccc1NC(=O)NCc1ccc2c(c1)OCO2	none
CCCN(CC1CC1)c1nc(N)c(C#N)c(CC#N)c1C#N	none (no result: KCNQ2 pot)
CCOC(=O)N1CCc2c(sc3c2c(=O)n(Cc2ccccc2)c(=O)n3Cc2ccccc2F)C1	KCNQ2 inh -12 | KCNQ2 inh conf inactive | KCNQ1 spec inactive | CHO parental ctr inactive
N#C/C(=C\c1cccnc1)C(=O)Nc1cccc2ccccc12	KCNQ2 inh -6.7 | KCNQ2 inh conf inactive | KCNQ1 spec inactive | CHO parental ctr inactive
COc1cccc(-c2cc(C(=O)NC3CCCC3)c3ccccc3n2)c1	none (no result: KCNQ2 pot)
Cc1ccc(S(=O)(=O)N(C)c2ccccc2C(=O)Nc2ccc(F)cc2F)cc1	KCNQ2 inh -8.6 | KCNQ2 inh conf inactive | KCNQ1 spec inactive | CHO parental ctr inactive
O=C(Nc1cn(-c2ccccc2)nc1-c1ccc(Cl)cc1)c1ccccc1	none (no result: KCNQ2 pot)
O=S(=O)(c1ccccc1)N(CC(O)Cn1c2ccccc2c2ccccc21)c1ccccc1 (configuration not stated)	KCNQ2 inh -9.55 | KCNQ2 inh conf inactive | KCNQ1 spec inactive | CHO parental ctr inactive
COc1cc(C)c(S(=O)(=O)NOCc2ccc([N+](=O)[O-])cc2)c(C)c1C	none
CO/N=C/NC(=O)c1c(OC)ccnc1Oc1ccc(F)cc1	none (no result: KCNQ2 pot)
O=C(/C=C/c1ccc([N+](=O)[O-])cc1)c1cccnc1	KCNQ2 inh -9.9 | KCNQ2 inh conf inactive | KCNQ1 spec inactive | CHO parental ctr inactive
Cc1cccc(NC(=O)Cn2nnc3sc4c(c3c2=O)CC(C)(C)OC4)c1	none (no result: KCNQ2 pot)
Cc1cccc(NC(=O)NCCCCc2ccccc2)c1	none (no result: KCNQ2 pot)
COc1cc2c(cc1NC(=O)C(c1ccccc1)c1ccccc1)CCCC2	KCNQ2 inh -7.1 | KCNQ2 inh conf -34% | KCNQ1 spec inactive | CHO parental ctr inactive | KCNQ2 patch conf active
Cc1c(Cl)cccc1NC(=O)CS(=O)(=O)c1ccccc1	none (no result: KCNQ2 pot)
Cc1cc(C)nc(SCC(=O)Nc2ncc(Cc3cccc(Cl)c3)s2)n1	none (no result: KCNQ2 pot)
O=C(NC1CCCC1)C(c1ccccc1)N(Cc1ccc2c(c1)OCO2)C(=O)Cc1cccs1 (configuration not stated)	none
CC(NC(=O)N(Cc1ccccc1)Cc1ccc2c(c1)OCO2)(C(F)(F)F)C(F)(F)F	none (no result: KCNQ2 pot)
CCOC(=O)c1c(NC(=O)Cc2cccs2)sc2c1CCCC2	none (no result: KCNQ2 pot)
CC1CN(C(=O)c2ccc(COc3ccc4ccccc4c3)o2)CC(C)O1 (configuration not stated)	KCNQ2 inh -10 | KCNQ2 inh conf inactive | KCNQ1 spec inactive | CHO parental ctr inactive
Cc1nn(C)cc1C(=O)/C=C/c1ccc([N+](=O)[O-])cc1	none
O=C(CN1C(=O)C(c2ccccc2)Oc2cccnc21)NCc1ccccc1F (configuration not stated)	KCNQ2 inh -6.8 | KCNQ2 inh conf -22% | KCNQ1 spec inactive | CHO parental ctr inactive | KCNQ2 patch conf active
CCOC(=O)Cn1c(CCC(=O)O)ccc1-c1ccc(F)cc1	KCNQ2 inh -9.3 | KCNQ2 inh conf inactive | KCNQ1 spec inactive | CHO parental ctr inactive
Cc1ccc(C(C)NC(=O)C2CCCC2)c(C)c1 (configuration not stated)	none
CCN(CC)CCC(=O)c1ccc(F)cc1	KCNQ2 inh -9 | KCNQ2 inh conf -36% | KCNQ1 spec inactive | CHO parental ctr inactive | KCNQ2 patch conf inactive
CSc1nc2ccc(NS(=O)(=O)c3ccccc3F)cc2s1	none (no result: KCNQ2 pot)
CCn1c(SCc2ccc(C#N)cc2)nnc1-c1cccc(Cl)c1	none (no result: KCNQ2 pot)
CCOc1ccc2c(c1)-c1c(ssc1=S)C(C)(C)N2C	KCNQ2 inh -7 | KCNQ2 inh conf inactive | KCNQ1 spec inactive | CHO parental ctr inactive
O=C1c2ccccc2C(Nc2ccc(S(=O)(=O)N3CCCCCC3)cc2)N1c1ccccn1 (configuration not stated)	none (no result: KCNQ2 pot)
Cc1c(Br)c(O)c(Br)c(O)c1/C=N/n1c(-c2ccccc2)n[nH]c1=S	none (no result: KCNQ2 pot)
CN(C)CCNc1ncnc2c1sc1nc(N3CCCC3)c3c(c12)CC(C)(C)OC3	none
COc1ccc(NC(=O)CCNC(=O)Cn2cnc3sc4c(c3c2=O)CCCC4)c(OC)c1	none (no result: KCNQ2 pot)
COC(=O)C1=CN(c2ccc(F)cc2)C=C(C(=O)OC)C1c1ccc([N+](=O)[O-])cc1	none (no result: KCNQ2 pot)
Cc1cccc(-c2nc(CN3CCCC(C(=O)NC4CCCCCC4)C3)c(C)o2)c1 (configuration not stated)	KCNQ2 inh -9.66 | KCNQ2 inh conf -27.5% | KCNQ1 spec inactive | CHO parental ctr inactive | KCNQ2 patch conf active
c1ccc(-c2n[nH]c(-c3ccccc3)c2-c2nc3ccccc3[nH]2)cc1	KCNQ2 inh -9.2 | KCNQ2 inh conf -36% | KCNQ1 spec inactive | CHO parental ctr inactive | KCNQ2 patch conf active
N#CC(C(=O)NC1CC1)c1nc2ccccc2nc1N1CCCC1 (configuration not stated)	none (no result: KCNQ2 pot)
Cc1cc(CN2CCN(CCC#N)CC2)c(O)c(C2(C)CCCCC2)c1	KCNQ2 inh -7.4 | KCNQ2 inh conf inactive | KCNQ1 spec inactive | CHO parental ctr inactive
CCn1c(SCC(=O)NNC(=O)c2ccccc2)nnc1-c1ccncc1	none
COc1ccc(-c2noc(-c3cccnc3)n2)cc1OC	none (no result: KCNQ2 pot)
CC(=O)Nc1ccc(NC(=O)C2C3C=CC(C3)C2C(=O)O)cc1 (configuration not stated)	none
CCc1ccc(-c2nc(CN3CCC(C(=O)NCc4ccccc4OC)CC3)c(C)o2)cc1	none (no result: KCNQ2 pot)
COc1ccc(-c2cnc3c(c2)CCC3(C#N)C#N)cc1	none
CSc1nnc(-c2sc3cc(C(F)(F)F)cnc3c2-c2ccccn2)n1C	none
COc1ccccc1CNCc1cc(OC)c(OC)cc1OC	none

Screening data: PubChem BioAssay, Johns Hopkins Ion Channel Center
